Test results taken from PubChem BioAssay (EPA / NIEHS).
Active and inactive are the calls of the source. Rule for the calls: active = hit-call score of the fitted dose curve at least 0.9, where 1 is the maximum; inactive = score below 0.9.

Assays:
Details in all cases: mRNA level, 48 h; actives raise or lower the signal
[1] = read-out: Potassium channel subfamily K member 1 (KCNK1), KCNK1 (gene 3775); assay: LTEA_HepaRG_KCNK1: Life Technologies and Expression Analysis (LTEA) Assay for Potassium channel subfamily K member 1 (KCNK1) using HepaRG (AID 2283511)
Outline: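 Gain or loss of KCNK1 mRNA is the read-out, quantified by qRT-PCR against three housekeeping genes after 48 h chemical treatment of human HepaRG liver cells. Concentrations ran from 100 uM downward in half-log steps, vehicle 0.5% DMSO.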

[2] = read-out: Keratin 19 (KRT19), KRT19 (gene 3880); assay: LTEA_HepaRG_KRT19: Life Technologies and Expression Analysis (LTEA) Assay for Keratin 19 (KRT19) using HepaRG (AID 2283512)
Outline: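 Differentiated HepaRG cells in serum-free induction medium, exposed 48 h in duplicate to 8 half-log concentrations up to 100 uM in 0.5% DMSO. KRT19 mRNA by qRT-PCR, normalized to ACTB, GAPDH, POLR2A; bidirectional fit vs DMSO.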

[3] = read-out: Lipase C (LIPC), LIPC (gene 3990); assay: LTEA_HepaRG_LIPC: Life Technologies and Expression Analysis (LTEA) Assay for Lipase C (LIPC) using HepaRG (AID 2283514)
Outline: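 Read-out is LIPC transcript level by TaqMan qRT-PCR, normalized to three housekeeping genes, after 48 h chemical treatment of human HepaRG liver cells. Curves span eight concentrations topping at 100 uM; activity in either direction scored relative to 0.5% DMSO.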

[4] = read-out: Lipoprotein lipase (LPL), LPL (gene 4023); assay: LTEA_HepaRG_LPL: Life Technologies and Expression Analysis (LTEA) Assay for Lipoprotein lipase (LPL) using HepaRG (AID 2283515)
Outline: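 Read-out is LPL transcript level by qRT-PCR, normalized to three housekeeping genes and fitted bidirectionally against the DMSO control. Human HepaRG cells received chemicals for 48 h at up to 100 uM.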

[5] = read-out: MicroRNA 122 (MIR122), gene 406906; assay: LTEA_HepaRG_MIR122: Life Technologies and Expression Analysis (LTEA) Assay for MicroRNA 122 (MIR122) using HepaRG (AID 2283516); note: the transcript read is the microRNA miR-122
Outline: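 Differentiated human HepaRG cells were exposed 48 h in serum-free induction medium to eight half-log concentrations (top 100 uM, 0.5% DMSO). Transcript level was measured by TaqMan qRT-PCR, normalized to ACTB, GAPDH and POLR2A, and fitted bidirectionally versus DMSO.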

[6] = read-out: matrix metalloproteinase-10 (MMP10), MMP10 (gene 4319); assay: LTEA_HepaRG_MMP10: Life Technologies and Expression Analysis (LTEA) Assay for matrix metalloproteinase-10 (MMP10) using HepaRG (AID 2283517)
Outline: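 Gain or loss of MMP10 mRNA is fitted relative to the 0.5% DMSO vehicle. The human hepatic line HepaRG receives a 48-hour serum-free exposure, in duplicate, with a maximum concentration of 100 uM.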

MYC, MYC (gene 4609) = assay: LTEA_HepaRG_MYC: Life Technologies and Expression Analysis (LTEA) Assay for MYC using HepaRG (AID 2283518)
Outline: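 Differentiated HepaRG cells exposed 48 h in serum-free induction medium to 8 concentrations (top 100 uM, half-log steps; 0.5% DMSO), duplicate. MYC mRNA measured by Fluidigm qRT-PCR, normalized to ACTB, GAPDH, POLR2A; bidirectional fit versus DMSO.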

[7] = read-out: matrix metalloproteinase-3 (MMP3), MMP3 (gene 4314); assay: LTEA_HepaRG_MMP3: Life Technologies and Expression Analysis (LTEA) Assay for matrix metalloproteinase-3 (MMP3) using HepaRG (AID 2283519)
Outline: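 HepaRG, human; 48 h dosing, 8 conc. (max 100 uM, half-log), duplicate, 0.5% DMSO. Readout: MMP3 transcript by Fluidigm TaqMan qRT-PCR, ACTB/GAPDH/POLR2A-normalised. Gain or loss fitted vs DMSO.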

[8] = read-out: Paternally Expressed 10 (PEG10), PEG10 (gene 23089); assay: LTEA_HepaRG_PEG10: Life Technologies and Expression Analysis (LTEA) Assay for Paternally Expressed 10 (PEG10) using HepaRG (AID 2283520)
Outline: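 Differentiated HepaRG cells, plated 48 h then switched to serum-free induction medium, were exposed in duplicate for 48 h to eight half-log concentrations topping at 100 uM in 0.5% DMSO. PEG10 mRNA was quantified by TaqMan qRT-PCR, normalised to ACTB, GAPDH and POLR2A.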

[9] = read-out: JUN Transcription Factor, JUN (gene 3725); assay: LTEA_HepaRG_JUN: Life Technologies and Expression Analysis (LTEA) Assay for JUN Transcription Factor using HepaRG (AID 2283513)
Outline: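 Differentiated HepaRG cells were exposed to chemicals for 48 h in serum-free induction medium, 8 concentrations from 100 uM in half-log steps, 0.5% DMSO vehicle, in duplicate. JUN mRNA was quantified by TaqMan qRT-PCR, normalized to ACTB, GAPDH, POLR2A.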

Measured: AC50

O=P(O)(O)CCCl
not listed: [8] | [9]
inactive: all other assays above

CCCN(CC)CC1COC2(CCC(C(C)(C)C)CC2)O1 (configuration not stated)
not listed: [8] | [9]
inactive: all other assays above

COC(=O)c1c(C(F)F)nc(C(F)(F)F)c(C2=NCCS2)c1CC(C)C
not listed: [8] | [9]
inactive: all other assays above

CS(=O)(=O)c1cc(C(F)(F)F)ccc1C(=O)c1cnoc1C1CC1
not listed: [8] | [9]
inactive: all other assays above

N#Cc1c[nH]cc1-c1cccc2c1OC(F)(F)O2
active: [2] 23.9 µM | [3] 46.7 µM | [4] 7.8 µM | MYC, MYC (gene 4609) 80.3 µM | [8] 74.2 µM
inactive: [1] | [5] | [6] | [7]

N#Cc1c(Cl)cccc1Cl
not listed: [8] | [9]
inactive: all other assays above

CCNC(=O)NC(=O)C(C#N)=NOC
active: [3] 50 µM
not listed: [8] | [9]
inactive: all other assays above

Cc1c(COC(=O)[C@@H]2[C@H](/C=C(\Cl)C(F)(F)F)C2(C)C)cccc1-c1ccccc1
not listed: [8] | [9]
inactive: all other assays above

CCCCC(O)(Cn1cncn1)c1ccc(Cl)cc1Cl (configuration not stated)
active: [1] 41.3 µM | [3] 75.2 µM | [4] 50 µM | [5] 77 µM | [6] 67.4 µM | MYC, MYC (gene 4609) 74.7 µM | [7] 92.3 µM
inactive: [2]

CN=C=S
not listed: [8] | [9]
inactive: all other assays above

Cc1nc(N(C)C)nc(OC(=O)N(C)C)c1C
not listed: [9]
inactive: all other assays above

Cc1cnc(C2=NC(C)(C(C)C)C(=O)N2)c(C(=O)O)c1 (configuration not stated)
not listed: [8] | [9]
inactive: all other assays above

Nc1c(Cl)c(Cl)nc(C(=O)O)c1Cl
not listed: [8] | [9]
inactive: all other assays above

Clc1cccc(C(Cl)(Cl)Cl)n1
not listed: [9]
inactive: all other assays above

CC(C)C1(C)N=C(c2ncccc2C(=O)O)NC1=O (configuration not stated)
not listed: [2] | [9]
inactive: all other assays above

CNC(=O)N(C)c1nnc(C(C)(C)C)s1
not listed: [2]
inactive: all other assays above

COCC(C)N(C(=O)CCl)c1c(C)csc1C (configuration not stated)
not listed: [2] | [8] | [9]
inactive: all other assays above

CCCCOCN(C(=O)CCl)c1c(CC)cccc1CC
not listed: [9]
inactive: all other assays above

COP(=O)(OC)O/C(C)=C/C(=O)N(C)C
not listed: [9]
inactive: all other assays above
